Test results taken from PMC12864922, “TDP-43 directly inhibits mRNA accumulation in neurites through modulation of mRNA stability”.
The full ranking holds about 9,900 sequences; the median of “r (bound/input frequency ratio)” is about 0.7, and the highest 2% start at about 6.5. What follows is part of a selection rich in the highest values, with near analogues and random picks from the rest.

B1: ENSMUSG00000061578.598|Ksr2 (ssRNA)
RNA: GGGAGUUCUACAGUCCGACGAUCGCUUCGAUAUCCGCAUGCUAUAAAAUAUGAUUCAGGCAAAUUCAAUGCAACUCAAAAUUUCCACCAAUCCCAUAUUGUCCCUAGCAAUGACAAAAUUAUUUGCAAGACAGACCCUGUGACCUGUAGAGGCAAAAUAUAUGGUGGCUUGCCUGGCUGGCCUGUGAUAUAGUGGACUGUCUUAGUGAUCGGACUUCAGGGAGCAACCUAUAGGAAAUGCAAAGGCUUAGAGGGGACGGACAGCUCCCUGACCCUGGAUGGCCAGGAAUGGUGCUAGCUAGGGCUCUUGCGGUCGCACUAGUGUGGAAUUCUCGGGUGUCAAGG
B2: ENSMUSG00000031028.646|Tub (ssRNA)
RNA: GGGAGUUCUACAGUCCGACGAUCGCUUCGAUAUCCGCAUGCUACCCCACUGAGGUCCAGGUAGAGCAGAUGAGGCUGAAAUGUAGAGUGUUCUAUAGAGCAUCUCAGUAGCAUAGAAGGAGAAGCCCAGCUCCAACCUCCUGGACCCCAUACUGGUGACCAGCUUGGUGAGGACAGGCAAAAUUUCUCUAGCUGAGAGCACACUUAGCCAGUUUUCACGCCUAGAACAUAUAUGUCGAUUUGCACAUGAUUGUCUUUUCCUAUUUUGGAGUGGUCAGACAUUUUAUUUUUGUUCAAAAUUAUCCUCUUGCGGUCGCACUAGUGUGGAAUUCUCGGGUGUCAAGG
B3: ENSMUSG00000031028.671|Tub (ssRNA)
RNA: GGGAGUUCUACAGUCCGACGAUCGCUUCGAUAUCCGCAUGCUAGAGAGCACACUUAGCCAGUUUUCACGCCUAGAACAUAUAUGUCGAUUUGCACAUGAUUGUCUUUUCCUAUUUUGGAGUGGUCAGACAUUUUAUUUUUGUUCAAAAUUAUCUGGAGUUUUAGACAAACUUGCAAAACUGUGCUUUUAUUAAGUGACUUUUUGAAUAAACUUUUUGGUAUUCUGAAGCAAAUGUAUUUAUUUAUUGGUAUGUGCAAUGACAAACUUGGUAUUUUCCCAUAAUGACAUUAUGUAUGUUGUAGACUCUUGCGGUCGCACUAGUGUGGAAUUCUCGGGUGUCAAGG
B4: ENSMUSG00000029636.275|Wasf3|21:26 (ssRNA)
RNA: GGGAGUUCUACAGUCCGACGAUCGCUUCGAUAUCCGCAUGCUAUCCCUACGCCCUGCUUUGGCCACACACUGAGUGCUCUGUGCUGCGCCAUGGCCAUCCUGGAGCCUGCGCACACGUGGCCGCUGCUGUGACUCGCUGUCCUUGGUAAUUGGUGAGAGGCUUUUUCUUUCUUUCUCAGUUCUGCUUUUCCACACUGAGACCCACCAUGUUGACAUCAUCCUCGCGACGUUGACAUUUGAGCCUUUUGUUCUGUCUCCCAUGUGCCCUGUAGAACCCAGCACUCAUGUUUGGCAAAACUUUUUCUCUUGCGGUCGCACUAGUGUGGAAUUCUCGGGUGUCAAGG

Molecular target: TDP-43 (Homo sapiens, UniProt Q13148 1-414)
Sequence (Q13148 whole entry): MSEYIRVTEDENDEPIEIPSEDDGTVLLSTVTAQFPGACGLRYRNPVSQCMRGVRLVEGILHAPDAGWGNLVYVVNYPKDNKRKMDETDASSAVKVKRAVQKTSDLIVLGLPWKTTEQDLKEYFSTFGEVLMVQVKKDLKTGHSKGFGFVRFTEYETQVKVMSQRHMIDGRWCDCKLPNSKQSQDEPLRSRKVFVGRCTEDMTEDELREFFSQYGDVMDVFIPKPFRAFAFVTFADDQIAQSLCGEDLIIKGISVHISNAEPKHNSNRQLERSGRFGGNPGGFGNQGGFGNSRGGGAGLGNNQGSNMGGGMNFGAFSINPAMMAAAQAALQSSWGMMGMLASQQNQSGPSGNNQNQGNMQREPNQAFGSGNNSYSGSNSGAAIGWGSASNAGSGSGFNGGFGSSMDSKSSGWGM
Test: RNA Bind-n-Seq with designed 260-mer pool; 25 mM Tris-HCl, 150 mM KCl, 3 mM MgCl2, BSA (printed 500 mg/mL), 20 units/mL SUPERase IN; pH not stated; 500 nM RNA pool, 1 h, 4 C; TDP-43 5, 50, 500 nM; high values mean tight binding
Conditions: protein: recombinant; tags: SBP (GST cleaved off with PreScission; pGEX-GST-SBP)
Outline: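 An in vitro-transcribed pool of 260-nt 3′ UTR oligos (500 nM) was incubated for 1 h at 4 °C with recombinant SBP-tagged TDP-43 at 5, 50 or 500 nM held on streptavidin beads. The buffer contained 25 mM Tris-HCl, 150 mM KCl, 3 mM MgCl2, BSA and SUPERase IN. Biotin-eluted bound RNA was sequenced, and binding, R, is each oligo's normalized read abundance in the bound sample over that in input.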

| Binder | binding signal |
| --- | --- |
| B1 | 0.515 R (bound/input frequency ratio) |
| B2 | 0.442 R (bound/input frequency ratio) |
| B3 | 0.247 R (bound/input frequency ratio) |
| B4 | 1.01 R (bound/input frequency ratio) |
